Unmarked numbers belong to inactive results. Inconclusive results are not listed. Where a call stands in place of a potency, no number is given. Activity calls are given as the source filed them. Unless noted, the call rests on the fitted dose curve; in most records, active means well fitted curve in the direction sought with a large enough effect in the repeat runs; inconclusive means weak or mixed curves; inactive means no such curve, though single readings can be large; an effect the other way counts as inactive or inconclusive.
Assays:
[1] = qHTS assay to identify small molecule agonists of the estrogen receptor alpha (ER-alpha) signaling pathway in the presence of an antagonist - cell viability counter screen (AID 1259386);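 further: series mostly up to about 92 µM; cells exposed to compounds for 22 h at 37 °C before the viability read; nearly all actives have a fitted effect of over 30% in size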
Method in brief: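 Using estrogen-depleted VM7Luc4E2 cells, the 15-concentration compound series was applied together with 10.0nM ICI-182,780 and incubated 22hr at 37C/5% CO2. Cell viability was then scored by CellTiter-Fluor.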

[2] = molecular target: Progesterone receptor (Homo sapiens) (UniProt P06401); assay: qHTS assay to identify small molecule agonists of the progesterone receptor (PR) signaling pathway (AID 1346784; calls by dose curve; further: nearly all actives have a fitted effect of over 30% in size; further: potency means the concentration at half of the fitted maximal effect)
Sequence of Progesterone receptor (Homo sapiens) (P06401 whole entry, looked up): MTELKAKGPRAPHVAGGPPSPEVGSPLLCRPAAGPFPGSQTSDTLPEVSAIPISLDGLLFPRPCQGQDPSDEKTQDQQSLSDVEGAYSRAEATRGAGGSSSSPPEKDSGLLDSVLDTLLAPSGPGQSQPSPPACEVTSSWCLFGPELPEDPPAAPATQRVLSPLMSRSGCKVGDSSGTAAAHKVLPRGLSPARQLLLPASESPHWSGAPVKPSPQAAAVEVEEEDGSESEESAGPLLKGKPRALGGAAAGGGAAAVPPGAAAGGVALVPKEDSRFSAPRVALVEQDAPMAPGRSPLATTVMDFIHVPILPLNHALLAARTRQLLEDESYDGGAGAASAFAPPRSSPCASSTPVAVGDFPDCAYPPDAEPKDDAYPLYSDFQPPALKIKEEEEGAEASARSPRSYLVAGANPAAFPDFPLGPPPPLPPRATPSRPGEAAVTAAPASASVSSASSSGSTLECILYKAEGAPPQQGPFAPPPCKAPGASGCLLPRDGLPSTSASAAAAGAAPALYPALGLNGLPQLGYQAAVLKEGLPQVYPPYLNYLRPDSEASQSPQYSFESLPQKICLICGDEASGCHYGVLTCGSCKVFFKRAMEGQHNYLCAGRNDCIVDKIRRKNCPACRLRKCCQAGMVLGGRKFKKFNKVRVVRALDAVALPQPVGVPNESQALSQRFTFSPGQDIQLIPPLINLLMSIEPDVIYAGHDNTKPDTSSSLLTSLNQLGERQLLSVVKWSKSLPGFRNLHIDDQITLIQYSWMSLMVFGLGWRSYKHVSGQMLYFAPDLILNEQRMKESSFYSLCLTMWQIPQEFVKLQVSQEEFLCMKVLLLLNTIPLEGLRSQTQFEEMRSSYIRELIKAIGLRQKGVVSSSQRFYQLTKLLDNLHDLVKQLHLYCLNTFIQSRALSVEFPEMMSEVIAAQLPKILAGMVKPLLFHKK
Method in brief: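 HEK 293T PR-UAS-bla reporter cells, 2% charcoal-stripped FBS; 6 hr settle at 37C/5% CO2, compound (DMSO) 16 hr, LiveBLAzer B/G FRET substrate 2 hr RT, fluorescence intensity read.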

[3] = molecular target: Progesterone receptor (Homo sapiens) (UniProt P06401); assay: qHTS assay to identify small molecule antagonists of the progesterone receptor (PR) signaling pathway (AID 1346795; active means well fitted inhibition curve with a large enough effect in the signal ratio in the repeat runs, not every such curve was filed as active; the % refers to the signal ratio)
Method in brief: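 Beta-lactamase reporter, HEK293T PR-UAS-bla line; 2% charcoal-stripped FBS; 6 hr pre-incubation, 37C/5% CO2. Compound + R5020 1 nM final, 16 hr. LiveBLAzer B/G FRET substrate, 2 hr RT; fluorescence intensity read.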

[4] = qHTS assay to identify small molecule antagonists of the progesterone receptor (PR) signaling pathway - cell viability counter screen (AID 1346798); further: series mostly up to about 92 µM; nearly all actives have a fitted effect of over 50% in size
Method in brief: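 Luminescence readout (CellTiter-Glo, 30 min, RT) of viability in PR-UAS-bla HEK293T cells exposed to compound and R5020 agonist for 16 hr at 37C, 5% CO2; run in the same wells as the beta-lactamase reporter read.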

[5] = qHTS assay to identify small molecule agonists of the progesterone receptor (PR) signaling pathway - cell viability counter screen (AID 1346799; calls by dose curve; further: nearly all actives have a fitted effect of over 45% in size)
Method in brief: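 HEK293T PR-UAS-bla, 3,000 cells/well, 2% charcoal-stripped FBS; 6 h settle, compound 16 h at 37C/5% CO2; LiveBLAzer 2 h RT, then CellTiter-Glo 30 min RT, luminescence read.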

[6] = qHTS assay to identify small molecule agonists of the TGF-beta/Smad signaling pathway - cell viability counter screen (AID 1346829); further: top concentration of the series differs between compounds; nearly all actives have a fitted effect of over 45% in size
Method in brief: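 CellTiter-Glo luminescence readout; SBE-bla HEK 293T cells, overnight plating, compound 5 hr at 37 C/5% CO2, then bla substrate 2 hr RT, then CellTiter-Glo 30 min RT.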

[7] = qHTS assay to identify small molecule agonists of the TGF-beta/Smad signaling pathway (AID 1346859; active means well fitted activation curve with a large enough effect in the signal ratio in the repeat runs, not every such curve was filed as active; the % refers to the signal ratio; further: series mostly up to about 77 µM)
Method in brief: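 Read-out: fluorescence at 460 and 530 nm (405 nm excitation) after a 2 hr room-temperature incubation with beta-lactamase FRET substrate. SBE-bla HEK 293T cells had been treated with test compounds for 5 hr at 37 C.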

[8] = qHTS assay to identify small molecule antagonists of the TGF-beta/Smad signaling pathway - cell viability counter screen (AID 1346824); further: nearly all actives have a fitted effect of over 50% in size
Method in brief: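 Cytotoxicity counter-screen run in the same wells as the beta-lactamase Smad reporter read: CellTiter-Glo luminescence after 30 min at room temperature. HEK 293T SBE-bla cells had 5 hr compound exposure at 37 C with TGF-beta1 (0.25 ng/mL stock).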

[9] = molecular target: Thyrotropin-releasing hormone receptor (Homo sapiens) (UniProt P34981); assay: qHTS assay to identify small molecule antagonists of the thyrotropin-releasing hormone receptor (TRHR) signaling pathway (AID 1346877; active means well fitted inhibition curve with a large enough effect in the repeat runs, not every such curve was filed as active; further: series mostly up to about 51 µM)
Sequence of Thyrotropin-releasing hormone receptor (Homo sapiens) (P34981 whole entry, looked up): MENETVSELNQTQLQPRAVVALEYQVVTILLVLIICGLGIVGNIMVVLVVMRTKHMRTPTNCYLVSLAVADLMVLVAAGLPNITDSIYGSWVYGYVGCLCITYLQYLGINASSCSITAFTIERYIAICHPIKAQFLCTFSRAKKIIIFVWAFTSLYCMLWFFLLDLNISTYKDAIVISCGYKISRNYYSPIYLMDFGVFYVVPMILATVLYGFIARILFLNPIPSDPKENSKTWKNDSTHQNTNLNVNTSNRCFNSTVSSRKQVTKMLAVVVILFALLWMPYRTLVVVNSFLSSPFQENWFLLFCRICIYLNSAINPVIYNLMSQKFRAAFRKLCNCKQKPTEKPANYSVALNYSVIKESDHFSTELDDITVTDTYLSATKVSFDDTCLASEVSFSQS
Method in brief: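 Calcium signal in dye-loaded TRHR/HEK293 cells; compounds added 5 min before TRH (1 nM final); fluorescence monitored 3 min at 1 s steps.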

[10] = molecular target: Thyrotropin-releasing hormone receptor (Homo sapiens) (UniProt P34981); assay: qHTS assay to identify small molecule agonists of the thyrotropin-releasing hormone receptor (TRHR) signaling pathway (AID 1346891; calls by dose curve;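 further: HEK293 cells expressing TRHR with calcium dye readout; series mostly up to about 58 µM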)
Method in brief: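 HEK293/TRHR cells, 1500 per well, 18 h 37 °C; Ca dye 2 h 37 °C; pin-tool compound addition (agonist mode); kinetic fluorescence 3 min, 1 s reads; 15 concentrations, triplicate.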

Row | SMILES | Potency [1] | Potency [2] | Potency [3] | Potency [4] | Potency [5] | Potency [6] | Potency [7] | outcome [8] | outcome [9] | outcome [10]
1 | Nc1ccn([C@H]2CS[C@@H](CO)O2)c(=O)n1 | inactive | inactive | inactive | inactive | inactive | inactive | inactive |  |  | 
2 | O=C(Nc1ccc(C(=O)O)c(O)c1)c1ccccc1 | inactive | inactive | inactive | inactive |  | inactive | inactive | inactive | inactive | inactive
3 | O=C1OC[C@H](Cc2cccc(O)c2)[C@H]1Cc1cccc(O)c1 | inactive | inactive | inactive | inactive |  | inactive | inactive | inactive | inactive | inactive
4 | C=C(C)c1ccccc1 | inactive | 15.4 µM (active) | inactive | inactive |  | inactive | inactive | inactive | inactive | inactive
5 | Cc1oc(=O)oc1COC(=O)[C@@H]1N2C(=O)[C@@H](NC(=O)[C@H](N)c3ccccc3)[C@H]2SC1(C)C | inactive | inactive | inactive |  | inactive | inactive | inactive | inactive |  | inactive
6 | COc1cc(OC)c2ccc(=O)oc2c1 | inactive | inactive |  | inactive | inactive | inactive | inactive | inactive |  | 
7 | CC(C)N=C=NC(C)C | inactive | inactive | inactive |  | inactive | inactive | inactive | inactive | inactive | inactive
8 | CCCc1nc2c(C)cc(-c3nc4ccccc4n3C)cc2n1Cc1ccc(-c2ccccc2C(=O)O)cc1 | inactive | inactive | inactive |  | inactive | inactive |  | inactive |  | inactive
9 | CC1CCCO1 (centres undefined) | inactive | inactive |  | inactive | inactive | inactive | inactive | inactive | inactive | inactive
